Screening results from PubChem BioAssay.
Only some compounds are listed: those with a hit (about 4.2% of all), similar ones and a draw of the others.
D1 agonist – agonists of human D1 dopamine receptor; P21728; HEK293 T-REx D1 cells, calcium flux, agonist mode; activation, % at 2 µM; 1% of 360,000 active; in the data active = activation above about 30%; note: 0% is about no effect
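Inducible HEK293 T-REx D1 cells, force-coupled to calcium signalling, were plated at 4000 cells/well with tetracycline and held overnight at 30 C. After no-wash calcium dye loading, compound-evoked calcium rise over 180 s flagged agonists.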
TRPV1 ag – human TRPV1 agonism | Q8NER1 | TRPV1-expressing cells, Fluo-8 calcium influx, agonist mode | activation, % at 8.33 µM | 0.19% of 320,000 active | AID 540275; in the data active = activation above about 80%; inconclusive = between about 30% and that limit; note: 0% is about no effect
Target sequence (Q8NER1 whole entry, looked up): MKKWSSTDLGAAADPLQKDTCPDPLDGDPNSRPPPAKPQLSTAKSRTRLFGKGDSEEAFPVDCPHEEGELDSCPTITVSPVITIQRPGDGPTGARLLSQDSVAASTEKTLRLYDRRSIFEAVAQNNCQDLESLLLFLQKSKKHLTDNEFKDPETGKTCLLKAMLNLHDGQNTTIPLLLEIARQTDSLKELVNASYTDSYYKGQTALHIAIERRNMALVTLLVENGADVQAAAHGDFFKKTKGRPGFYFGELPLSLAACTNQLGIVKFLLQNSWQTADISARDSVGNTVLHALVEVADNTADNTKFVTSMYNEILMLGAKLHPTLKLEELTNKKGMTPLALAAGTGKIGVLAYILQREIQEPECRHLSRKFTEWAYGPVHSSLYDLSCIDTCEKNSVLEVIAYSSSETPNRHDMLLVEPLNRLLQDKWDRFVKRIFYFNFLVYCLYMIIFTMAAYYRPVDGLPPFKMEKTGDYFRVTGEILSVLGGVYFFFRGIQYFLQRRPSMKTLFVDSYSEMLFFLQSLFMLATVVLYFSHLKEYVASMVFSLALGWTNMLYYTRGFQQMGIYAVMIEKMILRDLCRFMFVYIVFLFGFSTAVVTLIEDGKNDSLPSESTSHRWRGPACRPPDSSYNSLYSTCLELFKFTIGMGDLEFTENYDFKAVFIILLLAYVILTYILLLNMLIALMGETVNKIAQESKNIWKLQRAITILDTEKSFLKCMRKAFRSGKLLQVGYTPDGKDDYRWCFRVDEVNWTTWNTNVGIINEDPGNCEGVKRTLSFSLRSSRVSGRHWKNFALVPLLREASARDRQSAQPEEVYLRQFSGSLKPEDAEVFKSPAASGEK
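Cells expressing TRPV1 were dye-loaded with Fluo-8 and read kinetically: 10 s baseline, 3 min after compound (agonist portion), then 2 min after EC20 capsaicin (allosteric enhancer portion). Calcium-bound dye fluorescence at 480/520 nm.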
TRPV1 PAM – human TRPV1 potentiation; TRPV1-expressing cells, Fluo-8 calcium influx, capsaicin EC20 potentiation; 0.02% of 320,000 active; Q8NER1; potentiation, % at 8.33 µM; in the data active = potentiation above about 80%; inconclusive = between about 30% and that limit; note: 0% is about no effect
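Cells expressing TRPV1 were dye-loaded with Fluo-8 and read kinetically: 10 s baseline, 3 min after compound (agonist portion), then 2 min after EC20 capsaicin (allosteric enhancer portion). Calcium-bound dye fluorescence at 480/520 nm.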
D1 PAM – potentiators of human D1 dopamine receptor; P21728; HEK293 TREx D1 cells, calcium flux, dopamine EC20 potentiation; potentiation, % at 10 µM; 0.036% of 360,000 active; in the data active = potentiation above about 30%; note: 0% is about no effect
D1 antagonist – antagonists of human D1 dopamine receptor; P21728; HEK293 TREx D1 cells, calcium flux, dopamine EC80; hits give low values; activity change, negative = inhibition, % at 10 µM; 3.2% of 360,000 active; AID 504652; in the data active = activity change below about -30%; note: % is set by controls: 0 for no effect and ±100 for the full control effect
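After overnight tetracycline induction at 30 C, force-coupled D1 HEK293 cells took up a no-wash calcium dye at room temperature. Compounds were added and monitored 180 s, and the response to EC80 dopamine was then recorded.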
Starred values were filed as active, the others as inactive; ? = inconclusive; nt = not tested or not shown; ! = not confirmed by another sample.

SMILES	D1 agonist	TRPV1 ag	TRPV1 PAM	D1 PAM	D1 antagonist
CCCc1nnc(NC(=O)Cc2coc3ccc(C(C)C)cc23)s1	-1	nt	nt	7	-1
COc1ccc(NC(=O)Nc2cccc(C(F)(F)F)c2)cn1	18	22	-16	5	-30*
COc1ccc(CN(C)c2ccc(S(=O)(=O)N3CCN(C)CC3)cc2[N+](=O)[O-])cc1OC	23	2	-3	-11	-46*
COc1ccccc1CNC(=O)CCCn1nc(C)c2sc3ccccc3c2c1=O	1	nt	nt	-2	12
COc1ccc(NC(=O)CC2C(=O)N(c3ccc(C)cc3)C(=O)N2Cc2ccc(C)cc2)cc1 (stereo not given)	2	nt	nt	-2	-3
CCOC(=O)c1ccccc1NC(=O)N1CCOc2ccc(Cl)cc21	4	nt	nt	-3	1
CCc1c(C)nc2nncn2c1Nc1cccc(C)c1	4	nt	nt	-2	8
Cc1ccc(CNC(=O)CCc2c(C)nc3c4c(C)cc(C)nc4nn3c2C)cc1	-3	nt	nt	-2	2
Cc1ccccc1CN1C(=O)c2ccccc2Sc2ccc(C(=O)NC3CCCC3)cc21	3	nt	nt	-1	-9
Nc1cc(=O)[nH]c2nnc(SCC(=O)Nc3cccc4ccccc34)n12	0	-2	10	3	-45*
COC(=O)c1ccc(CSc2nnc(Nc3ccc(OC)cc3)s2)o1	-1	9	-5	-2	-30*
CCN(CC)CCNC(=O)c1ccc(NC(=O)c2cc(S(=O)(=O)N3CCCCC3)ccc2C)cc1	0	-1	14	0	-37*
CC(C)CCNC(=O)Nc1ccc2c(c1)N(C)C(=O)c1ccccc1S2	-2	nt	nt	-1	7
CN1CCN(c2ccc(NC(=S)NC(=O)c3cccc4ccccc34)cc2)CC1	14	2	-3	-15	-23
CC(C)C(=O)NNC(=O)CSc1ncnc2c1cnn2-c1ccccc1Cl	2	-4	22	-4	-20
Cc1cccc(OCc2cc(=O)n3c4c(sc3n2)CCCC4)c1C	3	nt	nt	-3	-28
COc1ccc(Nc2nc(N)c([N+](=O)[O-])c(N3CCCC3)n2)cc1	4	1	-5	-6	8
Cc1ccc(CN2C(=O)c3ccccc3Sc3ccc(C(=O)OCc4ccco4)cc32)cc1	11	nt	nt	-3	12
CCN(CC)C(=O)CSc1nc2c(sc(=S)n2-c2ccc(C)cc2C)c(=O)[nH]1	1	-4	20	-4	-41*
O=C1OC(c2ccccc2)=C/C1=C/N1CCCCC1	0	81*	-3	-2	-25
Cc1ccccc1OCC(=O)N(CC(C)C)c1c(N)n(CC(C)C)c(=O)[nH]c1=O	3	nt	nt	-4	-7
COc1ccc(S(=O)(=O)N2CCC(N3CCCCC3)CC2)cc1	2	0	-11	3	-1
Cc1cccc(NC(=O)c2cc3c(=O)n(Cc4ccco4)ccc3nc2C)c1	0	nt	nt	2	-26
N#CC1=C(N)S[C@@H](C(=O)c2ccc(F)cc2)[C@@H]1c1cccs1	3	2	6	-8	-43*
O=C(CN1CCCCCC1)Nc1ccc(Oc2ccccc2)cc1	67*	27	-17	-10	-38*
SMILES	D1 agonist	TRPV1 ag	TRPV1 PAM	D1 PAM	D1 antagonist
COc1ccccc1N1CCN(CC(O)COc2ccc(Cl)c(C)c2)CC1 (stereo not given)	13	nt	nt	-5	-31*
CCOc1ccc(Nc2sc(C(=O)c3ccc(F)cc3)c(N)c2S(=O)(=O)c2ccc(C)cc2)cc1	48*	nt	nt	0	-41*
O=S(=O)(c1ccc(OC(F)(F)F)cc1)N1CCC(O)(c2cccc(C(F)(F)F)c2)CC1	34*	21	-15	-6	-5
CCOC(=O)c1cnn(-c2ccccc2)c1-n1cccc1C(=O)C(=O)Nc1ccc(F)cc1	7	13	-30	-6	-85*
Oc1ccc(Nc2nc(-c3ccc(O)cc3)cs2)cc1	41*	-7	29	-9	-32*
CC(Sc1nnc(-c2ccco2)n1C)C(=O)NC1CCCC1 (stereo not given)	1	1	12	-2	-6
COc1cc(/C=C(/C(=O)O)c2ccc(-c3ccccc3)cc2)cc(OC)c1OC	-3	-1	?	-8	-42*
O=C(CSc1nc2ccsc2c(=O)n1Cc1ccccc1F)NCc1ccccc1Cl	7	nt	nt	-3	17
COCCNC(=O)CS(=O)Cc1nc(-c2ccc(Cl)cc2)oc1C (stereo not given)	0	nt	nt	-5	9
c1ccc(Nc2nc(N3CCCCC3)nc(N3CCNCC3)n2)cc1	42*	-6	3	4	38
Cc1ccc(CS(=O)Cc2ccc(C(=O)NCc3ccccc3Cl)o2)cc1 (stereo not given)	-1	1	-5	8	10
CN(C)CCCN(C(=O)CCc1ccccc1)c1nc2c(F)cccc2s1	35*	-6	2	-13	3
O=C(O)c1nn(Cc2nc3ccccc3o2)c(=O)c2ccccc12	3	-2	10	nt	-77*
CCc1cccc(C)c1NC(=O)Nc1csc2c1CCCC2	2	nt	nt	-3	-11
O=C(Cc1ccccc1)Nc1nc(-c2ccc(F)c(F)c2)cs1	6	?	-17	-4	-21
O=C1C(c2ccc(F)cc2)N(Cc2ccccc2Cl)C(=O)CN1C1CCCCC1 (stereo not given)	-2	nt	nt	-1	-42*
C[C@@H](NC(=O)Cn1ccc(NC(=O)OCc2ccccc2)nc1=O)c1cccc2ccccc12	3	-2	-7	-5	-33*
C/C(=N\NC(=S)NCCc1ccccc1)c1ccc(O)cc1O	20	3	29	nt	-39*
OCCCNc1ncnc2c1cnn2-c1ccc(Cl)cc1	16	-10	5	-11	-36*
CCOC(=O)CCn1nc(-c2ccc(C)cc2)c2ccccc2c1=O	1	20	-10	-10	-49*!
CCOC(=O)c1cnn(-c2ccc(NS(=O)(=O)c3ccc(Cl)cc3)cc2)c1C(F)(F)F	6	-1	-4	-5	-62*
O=C(NCCNc1nccc(C(F)(F)F)n1)c1cccc(C(F)(F)F)c1	8	?	-14	1	-34*
COc1ccc(CCNC(=S)Nc2cccc(C)c2C)cc1	1	13	-12	-12	-31*
CCOc1ccccc1CN1CCC(Oc2cccc(C(=O)NCCOC)c2)CC1	3	0	2	-8	-48*
COc1cccc(NC(=O)COc2ccc(Br)c(C)c2)c1	2	?	-10	-5	-37*
O=C(Nc1ccc(N2CCCCCC2)cc1)c1cccc(S(=O)(=O)N2CCOCC2)c1	1	87*	-2	-7	1
